# Measured values as given in the supplement of paper PMC10646978.
# ± gives the standard deviation.
# Assays:
# Conditions in all cases: modulator concentration 10 µM
# [1] = test system: RAW-Dual (murine macrophage reporter line); test: NF-kB reporter (SEAP) activity fold change vs agonist alone; higher = enhanced NF-kB activity
# How it was run: (§1)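 Compound reached 10 μM final in each well by pin transfer, onto RAW-Dual murine macrophage reporter cells seeded at 50 000 per well in 384-well plates. After 1 hour at 37 °C, the cells were stimulated overnight with a PRR agonist. SEAP in the supernatant was read with QUANTI-Blue at 620 nm absorbance for NF-κB, and Lucia luciferase was read with QUANTI-Luc luminescence for IRF. Each signal was turned into fold change against the mean agonist-only control on the same plate, and two replicate plates were averaged with propagated errors.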
# [2] = test system: RAW-Dual (murine macrophage reporter line); test: IRF reporter (Lucia luciferase) activity fold change vs agonist alone; higher = enhanced IRF activity
# How it was run: as §1
# [3] = test system: RAW-Dual (murine macrophage reporter line); test: viability score (confluency relative to resting cells, overnight) (fraction); higher = more viable, active = viable (0.7 or more)
# How it was run: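 RAW-Dual macrophages in 384-well plates were exposed overnight to compound at 10 μM final. Confluency was imaged with IncuCyte, and two confluency masks were generated with IncuCyte software over all imaged wells. The viability score is confluency expressed relative to resting cells. Compounds were called viable if both masks exceeded 70% of resting cells.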
# [4] = agonist: CpG ODN 1826 0.5 ug/mL
SMILES,"NF-kB reporter [1, 4]",NF-kB reporter ([1]; agonist: LPS 0.1 ug/mL),NF-kB reporter ([1]; agonist: MPLA […]),IRF reporter ([2]; agonist: 3'3'-cGAMP 10 ug/mL),IRF reporter ([2]; agonist: LPS 0.1 ug/mL),IRF reporter ([2]; agonist: MPLA […]),viability score [3]
CSc1nc(C(C)(C)C)cc(C(F)(F)F)c1C#N,0.738 ± 0.061,0.955 ± 0.15,1.12 ± 0.049,0.998 ± 0.05,0.855 ± 0.12,0.923 ± 0.26,0.996 (active)
Fc1ccc(Nc2nc(NN=Cc3ccc(Cl)cc3)nc(N3CCCCC3)n2)cc1,1.02 ± 0.087,0.949 ± 0.13,1.01 ± 0.1,1 ± 0.032,1.14 ± 0.12,1.24 ± 0.2,1.05 (active)
CN1C(=O)OC(C)(C)C1=O,1.01 ± 0.12,1.09 ± 0.075,1.05 ± 0.03,1.04 ± 0.17,1.01 ± 0.14,0.957 ± 0.22,1 (active)
Cc1ccc(S(=O)(=O)c2ccc(O)c(O)c2)cc1,0.932 ± 0.074,1.02 ± 0.095,1.03 ± 0.086,0.599 ± 0.036,1.31 ± 0.096,1.08 ± 0.12,0.987 (active)
Cc1cc(N2CCCC2)nc(Nc2ccc(NC(=O)CC(C)C)cc2)n1,0.131 ± 0.01,1.18 ± 0.087,1.31 ± 0.13,0.947 ± 0.04,1.3 ± 0.14,1.49 ± 0.2,0.939 (active)
C=CCn1c(SCC(=O)NCCN2CCOCC2)nc2sc3c(c2c1=O)CCC3,0.99 ± 0.079,1.05 ± 0.069,0.852 ± 0.068,1.02 ± 0.081,1.48 ± 0.11,0.984 ± 0.083,1.01 (active)
Cc1ccc2oc(-c3cccc(NC(=O)C(C)C)c3C)nc2c1,0.792 ± 0.062,0.908 ± 0.068,0.972 ± 0.094,0.848 ± 0.04,1.16 ± 0.068,1.33 ± 0.13,1.01 (active)
O=c1[nH][nH]c(=O)c2c(N=Cc3cc4c(cc3[N+](=O)[O-])OCO4)cccc12,0.878 ± 0.082,0.823 ± 0.074,0.961 ± 0.096,0.983 ± 0.031,1.13 ± 0.18,1.22 ± 0.28,0.995 (active)
CCn1nccc1C(=O)N1CCN(S(C)(=O)=O)CC1,1.02 ± 0.066,0.929 ± 0.092,0.991 ± 0.028,1.01 ± 0.069,0.994 ± 0.061,0.847 ± 0.13,1 (active)
O=C(CCCCCN1C(=O)c2cccc3cccc(c23)C1=O)NO,1.71 ± 0.32,1.43 ± 0.12,4.2 ± 0.32,0.062 ± 0.0017,0.581 ± 0.061,0.632 ± 0.12,0.536 (inactive)
C=CCN1C(=O)C(=C2C(=O)N(Cc3ccccc3F)c3ccccc32)SC1=S,1.09 ± 0.1,1.02 ± 0.079,1.01 ± 0.062,0.904 ± 0.039,1.37 ± 0.18,1.13 ± 0.19,1.01 (active)
Cc1ccc(F)c(NC(=O)Nc2ccc(-c3cccc4[nH]nc(N)c34)cc2)c1,0.692 ± 0.1,0.758 ± 0.2,1.59 ± 0.16,0.102 ± 0.0067,1.04 ± 0.22,1.19 ± 0.38,0.829 (active)
CCOc1ccc(CN(CCc2ccc3c(c2)OCO3)Cc2cccc3ccccc23)cc1,0.73 ± 0.071,0.888 ± 0.074,1.07 ± 0.074,0.619 ± 0.061,0.908 ± 0.045,1.04 ± 0.18,0.998 (active)
CCOC(=O)c1c(C)nn(C2CCCCC2)c1N,1.1 ± 0.1,1.02 ± 0.049,1.09 ± 0.099,0.954 ± 0.044,1.2 ± 0.075,1.37 ± 0.12,1.02 (active)
O=C(Nc1nccs1)c1ccc2c(c1)C(=O)N(C1CCCCC1)C2=O,1.09 ± 0.086,1.05 ± 0.096,0.878 ± 0.052,0.979 ± 0.032,1.57 ± 0.22,1.21 ± 0.21,1 (active)
O=C(O)c1cccnc1C(=O)O,1.03 ± 0.087,1.04 ± 0.07,0.971 ± 0.022,0.941 ± 0.052,0.981 ± 0.12,0.867 ± 0.07,1 (active)
CN(C)c1nc(CNC(=O)c2cnn(-c3ccccc3)n2)nc(N2CCCC2)n1,1.01 ± 0.052,1.1 ± 0.086,1.02 ± 0.11,1.05 ± 0.054,1.26 ± 0.08,1.13 ± 0.31,1.02 (active)
CN(C)CCCN1c2ccccc2Sc2ccccc21.Cl,0.791 ± 0.075,0.956 ± 0.12,1.25 ± 0.054,0.719 ± 0.051,0.994 ± 0.07,0.798 ± 0.069,0.534 (inactive)
CC(=O)N1CCN(C(=O)Cn2cnc(-c3ccc(C)cc3)cc2=O)CC1,0.929 ± 0.095,1.01 ± 0.1,1.06 ± 0.14,1.02 ± 0.058,1.17 ± 0.24,1.18 ± 0.45,0.964 (active)
COc1ccc(C2CC(=O)c3c(O)cc(O)cc3O2)cc1O (stereo not drawn),1.43 ± 0.35,1.14 ± 0.064,1.15 ± 0.073,0.845 ± 0.028,1.14 ± 0.21,1.1 ± 0.1,1 (active)
CS(=O)(=O)O.Cc1ccc(N(CC2=NCCN2)c2cccc(O)c2)cc1,0.981 ± 0.19,1.03 ± 0.34,0.957 ± 0.09,0.628 ± 0.019,1.09 ± 0.28,1.04 ± 0.08,1 (active)
CC(C)(C)C1=CC2(C=C(C(C)(C)C)C1=O)Nc1cccc3cccc(c13)N2,0.874 ± 0.12,1.08 ± 0.062,0.96 ± 0.075,0.754 ± 0.037,1.17 ± 0.11,0.942 ± 0.078,1.01 (active)
Cc1cc(C)n(CCNc2nc3ccccc3s2)n1,1.07 ± 0.1,1.08 ± 0.085,1 ± 0.1,1.08 ± 0.055,1.18 ± 0.081,1.14 ± 0.29,0.993 (active)
CCOC(=O)[C@H](CCc1ccccc1)N[C@@H](C)C(=O)N1CCC[C@H]1C(=O)O.O=C(O)/C=C\C(=O)O,1.05 ± 0.09,1.01 ± 0.11,1 ± 0.054,1.01 ± 0.085,0.916 ± 0.04,0.868 ± 0.2,1 (active)
